Reference: PubChem BioAssay AID493026 (Johns Hopkins Ion Channel Center, 2011)
In all, about 1,000 compounds went through this assay and about 150 (15%) were called active.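 How the source made its calls: active means activity change at least 3 SD of negative controls below their mean in both duplicate wells; inactive means the rest.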 The sample as a whole holds a higher share of actives than the screen did.

These compounds were tested against Potassium voltage-gated channel subfamily KQT member 1 (Homo sapiens) (UniProt P51787) (assay: human KCNQ1 channel inhibition, counter-screen for KCNQ2 inhibitor project, cell-based, FluxOR thallium flux (AID 493026;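 further: CHO cells stably transfected with KCNQ1 and depolarized by potassium stimulus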;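 on activity change, negative = inhibition: peak minus minimum fluorescence over baseline after thallium addition; 0% = vehicle negative control and -100% = blank without thallium stimulus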)). Conditions: KCNQ1-expressing cells, FluxOR thallium flux fluorescence, at 10 µM; hits give low values.
Potassium voltage-gated channel subfamily KQT member 1 (Homo sapiens), sequence (P51787 whole entry, looked up): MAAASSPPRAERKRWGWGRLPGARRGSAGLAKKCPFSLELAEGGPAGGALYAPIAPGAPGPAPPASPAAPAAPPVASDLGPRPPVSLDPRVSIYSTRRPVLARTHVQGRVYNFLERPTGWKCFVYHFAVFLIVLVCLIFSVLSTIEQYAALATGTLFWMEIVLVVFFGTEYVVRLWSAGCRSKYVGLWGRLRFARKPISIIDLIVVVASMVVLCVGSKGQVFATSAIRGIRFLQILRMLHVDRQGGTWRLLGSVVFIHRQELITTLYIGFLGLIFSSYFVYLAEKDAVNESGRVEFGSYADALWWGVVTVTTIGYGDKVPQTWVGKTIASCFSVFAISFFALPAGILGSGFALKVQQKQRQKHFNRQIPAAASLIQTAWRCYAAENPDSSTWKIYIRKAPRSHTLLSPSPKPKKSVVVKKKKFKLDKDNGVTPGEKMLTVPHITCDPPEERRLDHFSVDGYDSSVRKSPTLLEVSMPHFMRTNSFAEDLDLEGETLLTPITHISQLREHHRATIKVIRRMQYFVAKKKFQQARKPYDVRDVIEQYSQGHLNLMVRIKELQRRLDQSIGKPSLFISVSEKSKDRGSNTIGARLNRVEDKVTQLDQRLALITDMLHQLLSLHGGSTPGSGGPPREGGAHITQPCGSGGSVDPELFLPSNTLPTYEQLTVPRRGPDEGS

SMILES | activity change, negative = inhibition
CN(C)CC1Oc2ccccc2OC1(O)c1ccccc1 (configuration not stated) | -30.5% (active)
O=C(NC(c1ccc(Cl)cc1)P(=O)(Oc1ccccc1)Oc1ccccc1)OCc1ccccc1 (configuration not stated) | inactive
